Assays:
Experiment in all cases: log2 ratio of Biotin-Ahx-Ub-VS probe labelling (fragment/DMSO); higher = less target engagement (more negative = stronger competition), active = hit call of the paper (q ≤ 0.05, log2 ratio ≤ -1)
Conditions in all cases: compound concentration: 200 uM; treatment time: 3 h
USP42 = target: T1, USP42 (UniProt Q9H9J4)
T1 sequence (whole entry): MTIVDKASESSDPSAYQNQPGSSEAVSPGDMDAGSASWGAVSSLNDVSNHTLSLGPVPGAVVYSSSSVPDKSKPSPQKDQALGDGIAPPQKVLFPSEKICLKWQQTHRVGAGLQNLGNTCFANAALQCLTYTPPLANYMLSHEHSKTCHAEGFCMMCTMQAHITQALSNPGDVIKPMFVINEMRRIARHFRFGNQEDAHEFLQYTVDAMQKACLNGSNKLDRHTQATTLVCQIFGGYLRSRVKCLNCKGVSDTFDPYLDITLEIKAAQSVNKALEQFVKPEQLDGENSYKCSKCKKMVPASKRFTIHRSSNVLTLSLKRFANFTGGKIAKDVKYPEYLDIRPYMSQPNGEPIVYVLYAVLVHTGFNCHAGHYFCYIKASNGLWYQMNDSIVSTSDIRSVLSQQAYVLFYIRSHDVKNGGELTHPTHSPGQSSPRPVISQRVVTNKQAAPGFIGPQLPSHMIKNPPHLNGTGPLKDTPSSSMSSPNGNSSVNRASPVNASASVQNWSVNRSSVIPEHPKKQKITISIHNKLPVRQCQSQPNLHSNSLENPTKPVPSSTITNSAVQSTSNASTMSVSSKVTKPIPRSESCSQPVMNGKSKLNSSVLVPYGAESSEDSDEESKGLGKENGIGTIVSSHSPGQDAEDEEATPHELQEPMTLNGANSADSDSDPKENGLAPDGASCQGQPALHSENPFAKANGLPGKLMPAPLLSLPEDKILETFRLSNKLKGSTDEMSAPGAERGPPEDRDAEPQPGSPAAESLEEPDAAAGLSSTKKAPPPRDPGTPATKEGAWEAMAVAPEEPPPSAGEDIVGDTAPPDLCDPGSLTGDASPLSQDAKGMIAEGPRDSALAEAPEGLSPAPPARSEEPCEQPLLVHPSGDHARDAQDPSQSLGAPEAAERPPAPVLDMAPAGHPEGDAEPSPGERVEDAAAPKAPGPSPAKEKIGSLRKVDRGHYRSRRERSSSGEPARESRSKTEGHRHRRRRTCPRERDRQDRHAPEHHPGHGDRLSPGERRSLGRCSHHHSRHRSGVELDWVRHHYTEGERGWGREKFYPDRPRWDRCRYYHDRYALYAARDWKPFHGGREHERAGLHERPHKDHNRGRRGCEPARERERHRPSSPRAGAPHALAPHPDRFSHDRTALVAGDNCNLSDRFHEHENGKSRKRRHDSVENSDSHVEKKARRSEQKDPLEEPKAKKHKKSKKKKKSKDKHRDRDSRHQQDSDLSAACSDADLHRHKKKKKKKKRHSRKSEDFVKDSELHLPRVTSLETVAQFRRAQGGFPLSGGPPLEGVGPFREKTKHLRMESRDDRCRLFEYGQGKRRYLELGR
In short: (§1)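 HEK293T lysate in Tris/CHAPS/IGEPAL buffer with protease inhibitors (495 µg per sample) was given fragment at 200 µM or vehicle for 3 h, in triplicate. It then received Biotin-Ahx-Ub-VS at 0.5 µM final for 1 h. Labelled DUBs were NeutrAvidin-enriched, digested with LysC and trypsin, and run by diaPASEF LC-MS/MS. Values are average log2 fragment/vehicle ratios by unpaired t-test on global-median-normalised Spectronaut quantities of proteins with ≥2 unique peptides.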

USP46 = USP46 (UniProt P62068)
Chain of USP46 (P62068 whole entry): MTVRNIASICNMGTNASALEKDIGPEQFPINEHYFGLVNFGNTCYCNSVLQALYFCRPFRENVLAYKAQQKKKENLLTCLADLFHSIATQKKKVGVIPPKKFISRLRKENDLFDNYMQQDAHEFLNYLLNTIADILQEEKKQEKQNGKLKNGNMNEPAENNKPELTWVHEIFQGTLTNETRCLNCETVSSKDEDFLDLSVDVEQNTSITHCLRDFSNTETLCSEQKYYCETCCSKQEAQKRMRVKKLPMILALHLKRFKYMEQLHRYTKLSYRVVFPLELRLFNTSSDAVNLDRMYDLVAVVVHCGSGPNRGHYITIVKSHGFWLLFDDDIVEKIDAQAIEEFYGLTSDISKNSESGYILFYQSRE
In short: as §1

USP47 = target: T2, USP47 (UniProt Q96K76)
T2 sequence (whole entry): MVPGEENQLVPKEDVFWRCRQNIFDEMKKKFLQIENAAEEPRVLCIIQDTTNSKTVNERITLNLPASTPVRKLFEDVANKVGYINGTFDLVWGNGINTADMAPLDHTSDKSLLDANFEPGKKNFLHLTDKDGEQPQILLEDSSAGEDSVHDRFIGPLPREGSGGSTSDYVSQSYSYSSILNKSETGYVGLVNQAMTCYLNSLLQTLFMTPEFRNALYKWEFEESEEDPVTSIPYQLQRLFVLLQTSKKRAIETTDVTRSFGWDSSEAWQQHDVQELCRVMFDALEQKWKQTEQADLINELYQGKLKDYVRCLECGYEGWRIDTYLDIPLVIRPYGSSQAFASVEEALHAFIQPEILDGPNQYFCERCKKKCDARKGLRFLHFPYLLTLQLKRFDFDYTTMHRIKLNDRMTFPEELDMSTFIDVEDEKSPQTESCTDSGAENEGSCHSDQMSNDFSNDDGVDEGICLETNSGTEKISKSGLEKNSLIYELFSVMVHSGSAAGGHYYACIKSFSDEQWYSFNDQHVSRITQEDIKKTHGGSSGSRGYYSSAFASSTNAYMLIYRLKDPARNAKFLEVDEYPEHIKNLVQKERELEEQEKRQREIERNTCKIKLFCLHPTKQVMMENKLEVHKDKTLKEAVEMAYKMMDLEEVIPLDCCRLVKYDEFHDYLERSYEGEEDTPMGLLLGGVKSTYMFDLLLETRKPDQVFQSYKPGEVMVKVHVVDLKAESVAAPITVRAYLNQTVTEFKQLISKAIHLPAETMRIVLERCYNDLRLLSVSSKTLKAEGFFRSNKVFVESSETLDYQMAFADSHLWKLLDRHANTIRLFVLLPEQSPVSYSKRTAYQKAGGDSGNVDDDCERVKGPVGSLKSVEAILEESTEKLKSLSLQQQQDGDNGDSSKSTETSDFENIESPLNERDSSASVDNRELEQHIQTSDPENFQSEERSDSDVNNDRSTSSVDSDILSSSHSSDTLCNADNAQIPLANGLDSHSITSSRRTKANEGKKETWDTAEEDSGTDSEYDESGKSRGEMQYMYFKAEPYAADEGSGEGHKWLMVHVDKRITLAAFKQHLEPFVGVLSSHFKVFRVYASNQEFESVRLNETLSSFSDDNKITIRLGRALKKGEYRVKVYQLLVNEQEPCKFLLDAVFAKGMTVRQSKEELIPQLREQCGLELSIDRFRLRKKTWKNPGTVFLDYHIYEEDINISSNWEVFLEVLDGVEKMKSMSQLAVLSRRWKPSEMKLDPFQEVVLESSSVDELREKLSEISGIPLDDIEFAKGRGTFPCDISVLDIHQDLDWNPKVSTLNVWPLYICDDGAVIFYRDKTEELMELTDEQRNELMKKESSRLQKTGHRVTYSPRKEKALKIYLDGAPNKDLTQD
In short: as §1

USP48 = target: T3, USP48 (UniProt Q86UV5)
T3 sequence (whole entry): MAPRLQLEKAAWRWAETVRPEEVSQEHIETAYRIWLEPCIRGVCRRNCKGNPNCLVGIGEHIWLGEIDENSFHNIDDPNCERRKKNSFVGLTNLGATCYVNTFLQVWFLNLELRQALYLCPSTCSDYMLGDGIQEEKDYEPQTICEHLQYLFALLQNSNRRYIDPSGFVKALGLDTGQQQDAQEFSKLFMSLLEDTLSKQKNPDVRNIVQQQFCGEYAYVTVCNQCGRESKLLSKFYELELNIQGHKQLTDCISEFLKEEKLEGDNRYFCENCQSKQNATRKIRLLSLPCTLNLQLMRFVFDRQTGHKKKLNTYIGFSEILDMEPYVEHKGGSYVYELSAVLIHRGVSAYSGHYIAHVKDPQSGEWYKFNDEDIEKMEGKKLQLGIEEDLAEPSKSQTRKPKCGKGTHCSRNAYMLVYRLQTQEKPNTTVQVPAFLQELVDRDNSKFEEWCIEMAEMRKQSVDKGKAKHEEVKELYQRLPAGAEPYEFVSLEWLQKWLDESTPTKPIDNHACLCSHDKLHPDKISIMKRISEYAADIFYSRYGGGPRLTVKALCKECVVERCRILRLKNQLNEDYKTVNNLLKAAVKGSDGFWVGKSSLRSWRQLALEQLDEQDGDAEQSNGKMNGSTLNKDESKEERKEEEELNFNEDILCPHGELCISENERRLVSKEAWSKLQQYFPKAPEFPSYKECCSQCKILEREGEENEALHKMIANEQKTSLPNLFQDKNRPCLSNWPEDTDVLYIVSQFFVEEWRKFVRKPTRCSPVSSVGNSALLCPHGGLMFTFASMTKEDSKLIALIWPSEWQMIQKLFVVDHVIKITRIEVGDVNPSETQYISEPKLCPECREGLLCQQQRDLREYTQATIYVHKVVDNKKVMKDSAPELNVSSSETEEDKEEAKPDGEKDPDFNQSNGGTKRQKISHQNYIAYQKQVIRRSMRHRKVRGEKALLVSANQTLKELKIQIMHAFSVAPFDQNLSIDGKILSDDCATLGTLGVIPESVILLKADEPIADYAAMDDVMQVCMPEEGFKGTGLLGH
In short: as §1

USP5 = target: T4, USP5 (UniProt P45974)
T4 sequence (whole entry): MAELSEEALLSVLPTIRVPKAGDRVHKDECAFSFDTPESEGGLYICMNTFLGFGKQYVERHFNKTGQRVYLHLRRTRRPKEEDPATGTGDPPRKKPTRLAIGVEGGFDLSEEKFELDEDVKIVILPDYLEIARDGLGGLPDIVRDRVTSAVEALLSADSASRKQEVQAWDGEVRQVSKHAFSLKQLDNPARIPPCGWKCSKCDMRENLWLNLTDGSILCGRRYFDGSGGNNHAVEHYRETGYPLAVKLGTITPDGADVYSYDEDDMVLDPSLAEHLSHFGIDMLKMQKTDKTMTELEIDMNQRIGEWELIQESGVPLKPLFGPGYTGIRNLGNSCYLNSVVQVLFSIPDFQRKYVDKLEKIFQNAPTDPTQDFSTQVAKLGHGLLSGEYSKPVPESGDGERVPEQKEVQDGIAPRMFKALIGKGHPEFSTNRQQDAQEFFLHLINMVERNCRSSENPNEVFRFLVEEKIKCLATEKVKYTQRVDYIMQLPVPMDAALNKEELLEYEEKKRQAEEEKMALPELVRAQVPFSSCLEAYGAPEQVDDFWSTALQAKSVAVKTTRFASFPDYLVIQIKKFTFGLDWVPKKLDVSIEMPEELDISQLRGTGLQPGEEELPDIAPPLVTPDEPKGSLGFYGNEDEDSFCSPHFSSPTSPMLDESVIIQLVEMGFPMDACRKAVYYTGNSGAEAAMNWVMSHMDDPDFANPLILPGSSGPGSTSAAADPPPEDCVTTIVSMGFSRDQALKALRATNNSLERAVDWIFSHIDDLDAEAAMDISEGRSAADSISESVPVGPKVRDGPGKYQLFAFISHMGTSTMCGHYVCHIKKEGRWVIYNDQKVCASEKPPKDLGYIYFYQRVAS
In short: as §1

USP54 = USP54 (UniProt Q70EL1)
Chain of USP54 (Q70EL1 whole entry): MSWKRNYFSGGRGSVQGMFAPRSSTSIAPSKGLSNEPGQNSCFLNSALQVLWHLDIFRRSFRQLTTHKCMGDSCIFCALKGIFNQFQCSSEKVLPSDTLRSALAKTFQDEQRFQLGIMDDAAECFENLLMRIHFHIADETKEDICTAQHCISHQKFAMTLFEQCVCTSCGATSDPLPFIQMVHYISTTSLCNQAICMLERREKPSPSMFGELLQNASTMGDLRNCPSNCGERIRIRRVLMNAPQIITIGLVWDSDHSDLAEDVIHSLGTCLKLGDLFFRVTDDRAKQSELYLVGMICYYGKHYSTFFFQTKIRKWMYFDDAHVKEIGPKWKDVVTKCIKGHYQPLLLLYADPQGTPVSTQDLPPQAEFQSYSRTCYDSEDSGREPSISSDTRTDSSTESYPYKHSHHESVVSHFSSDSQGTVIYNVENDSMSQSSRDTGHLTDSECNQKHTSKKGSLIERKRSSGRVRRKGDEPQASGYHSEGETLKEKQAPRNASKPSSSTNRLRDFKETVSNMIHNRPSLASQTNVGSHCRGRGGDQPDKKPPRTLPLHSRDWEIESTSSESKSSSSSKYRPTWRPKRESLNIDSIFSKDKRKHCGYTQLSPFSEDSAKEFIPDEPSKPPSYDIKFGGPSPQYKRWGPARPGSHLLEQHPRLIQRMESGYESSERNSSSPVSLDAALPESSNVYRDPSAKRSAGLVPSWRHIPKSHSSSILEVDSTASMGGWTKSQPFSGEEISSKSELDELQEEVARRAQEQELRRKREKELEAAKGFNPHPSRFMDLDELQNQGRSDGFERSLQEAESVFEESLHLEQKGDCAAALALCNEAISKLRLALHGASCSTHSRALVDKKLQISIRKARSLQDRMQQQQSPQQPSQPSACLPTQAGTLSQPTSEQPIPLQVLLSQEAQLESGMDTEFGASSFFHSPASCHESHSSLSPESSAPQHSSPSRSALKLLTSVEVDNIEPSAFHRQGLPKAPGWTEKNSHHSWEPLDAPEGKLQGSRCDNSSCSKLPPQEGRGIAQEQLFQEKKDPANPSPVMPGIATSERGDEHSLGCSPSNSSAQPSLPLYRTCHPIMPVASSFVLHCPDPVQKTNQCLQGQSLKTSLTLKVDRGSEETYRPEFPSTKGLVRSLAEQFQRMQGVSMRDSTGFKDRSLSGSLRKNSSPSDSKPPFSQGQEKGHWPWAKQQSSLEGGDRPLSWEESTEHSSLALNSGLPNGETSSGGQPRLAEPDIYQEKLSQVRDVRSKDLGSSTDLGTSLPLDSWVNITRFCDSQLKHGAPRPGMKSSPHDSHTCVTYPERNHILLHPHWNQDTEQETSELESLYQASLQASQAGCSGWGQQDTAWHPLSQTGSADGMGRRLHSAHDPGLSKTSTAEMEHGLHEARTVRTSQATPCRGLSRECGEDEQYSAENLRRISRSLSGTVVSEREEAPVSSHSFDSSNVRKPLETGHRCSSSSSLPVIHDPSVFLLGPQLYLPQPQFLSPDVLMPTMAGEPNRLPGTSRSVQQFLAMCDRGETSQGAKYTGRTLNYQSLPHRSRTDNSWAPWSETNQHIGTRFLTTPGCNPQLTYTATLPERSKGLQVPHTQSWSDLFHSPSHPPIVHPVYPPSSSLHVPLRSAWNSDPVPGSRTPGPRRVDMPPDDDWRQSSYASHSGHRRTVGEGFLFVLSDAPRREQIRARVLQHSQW
In short: as §1

USP7 = USP7 (UniProt Q93009)
In short: as §1

USP8 = target: T5, USP8 (UniProt P40818)
T5 sequence (whole entry): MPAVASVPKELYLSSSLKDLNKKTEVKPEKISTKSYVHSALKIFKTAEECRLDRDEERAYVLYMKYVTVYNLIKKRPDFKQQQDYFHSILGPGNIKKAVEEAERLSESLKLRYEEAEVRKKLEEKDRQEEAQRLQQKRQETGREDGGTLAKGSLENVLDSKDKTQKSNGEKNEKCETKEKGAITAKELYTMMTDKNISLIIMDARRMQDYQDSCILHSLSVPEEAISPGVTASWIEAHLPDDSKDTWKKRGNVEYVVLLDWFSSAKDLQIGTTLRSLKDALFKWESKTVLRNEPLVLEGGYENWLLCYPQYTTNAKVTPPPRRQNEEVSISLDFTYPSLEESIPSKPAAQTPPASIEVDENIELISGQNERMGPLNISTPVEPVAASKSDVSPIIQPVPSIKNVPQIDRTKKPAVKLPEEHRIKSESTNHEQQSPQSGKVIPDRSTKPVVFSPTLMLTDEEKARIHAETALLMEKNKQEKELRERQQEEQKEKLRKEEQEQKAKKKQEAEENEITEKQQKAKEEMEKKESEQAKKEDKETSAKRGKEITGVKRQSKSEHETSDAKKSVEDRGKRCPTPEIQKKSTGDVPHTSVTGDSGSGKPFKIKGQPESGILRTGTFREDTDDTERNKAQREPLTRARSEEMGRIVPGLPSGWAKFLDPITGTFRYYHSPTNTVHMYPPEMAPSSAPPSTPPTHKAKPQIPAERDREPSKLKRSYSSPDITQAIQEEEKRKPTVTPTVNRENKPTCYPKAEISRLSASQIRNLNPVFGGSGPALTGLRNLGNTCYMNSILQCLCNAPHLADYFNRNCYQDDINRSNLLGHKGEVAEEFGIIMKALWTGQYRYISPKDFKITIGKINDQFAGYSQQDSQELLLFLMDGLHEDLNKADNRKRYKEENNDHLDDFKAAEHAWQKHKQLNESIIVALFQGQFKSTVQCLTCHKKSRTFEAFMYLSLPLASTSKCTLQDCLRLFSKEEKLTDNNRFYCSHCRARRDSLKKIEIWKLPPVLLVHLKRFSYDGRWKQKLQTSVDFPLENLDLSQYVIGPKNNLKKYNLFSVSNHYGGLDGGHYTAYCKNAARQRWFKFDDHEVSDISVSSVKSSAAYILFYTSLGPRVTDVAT
In short: as §1

USP9X = USP9X (UniProt Q93008)
Chain of USP9X (Q93008 whole entry): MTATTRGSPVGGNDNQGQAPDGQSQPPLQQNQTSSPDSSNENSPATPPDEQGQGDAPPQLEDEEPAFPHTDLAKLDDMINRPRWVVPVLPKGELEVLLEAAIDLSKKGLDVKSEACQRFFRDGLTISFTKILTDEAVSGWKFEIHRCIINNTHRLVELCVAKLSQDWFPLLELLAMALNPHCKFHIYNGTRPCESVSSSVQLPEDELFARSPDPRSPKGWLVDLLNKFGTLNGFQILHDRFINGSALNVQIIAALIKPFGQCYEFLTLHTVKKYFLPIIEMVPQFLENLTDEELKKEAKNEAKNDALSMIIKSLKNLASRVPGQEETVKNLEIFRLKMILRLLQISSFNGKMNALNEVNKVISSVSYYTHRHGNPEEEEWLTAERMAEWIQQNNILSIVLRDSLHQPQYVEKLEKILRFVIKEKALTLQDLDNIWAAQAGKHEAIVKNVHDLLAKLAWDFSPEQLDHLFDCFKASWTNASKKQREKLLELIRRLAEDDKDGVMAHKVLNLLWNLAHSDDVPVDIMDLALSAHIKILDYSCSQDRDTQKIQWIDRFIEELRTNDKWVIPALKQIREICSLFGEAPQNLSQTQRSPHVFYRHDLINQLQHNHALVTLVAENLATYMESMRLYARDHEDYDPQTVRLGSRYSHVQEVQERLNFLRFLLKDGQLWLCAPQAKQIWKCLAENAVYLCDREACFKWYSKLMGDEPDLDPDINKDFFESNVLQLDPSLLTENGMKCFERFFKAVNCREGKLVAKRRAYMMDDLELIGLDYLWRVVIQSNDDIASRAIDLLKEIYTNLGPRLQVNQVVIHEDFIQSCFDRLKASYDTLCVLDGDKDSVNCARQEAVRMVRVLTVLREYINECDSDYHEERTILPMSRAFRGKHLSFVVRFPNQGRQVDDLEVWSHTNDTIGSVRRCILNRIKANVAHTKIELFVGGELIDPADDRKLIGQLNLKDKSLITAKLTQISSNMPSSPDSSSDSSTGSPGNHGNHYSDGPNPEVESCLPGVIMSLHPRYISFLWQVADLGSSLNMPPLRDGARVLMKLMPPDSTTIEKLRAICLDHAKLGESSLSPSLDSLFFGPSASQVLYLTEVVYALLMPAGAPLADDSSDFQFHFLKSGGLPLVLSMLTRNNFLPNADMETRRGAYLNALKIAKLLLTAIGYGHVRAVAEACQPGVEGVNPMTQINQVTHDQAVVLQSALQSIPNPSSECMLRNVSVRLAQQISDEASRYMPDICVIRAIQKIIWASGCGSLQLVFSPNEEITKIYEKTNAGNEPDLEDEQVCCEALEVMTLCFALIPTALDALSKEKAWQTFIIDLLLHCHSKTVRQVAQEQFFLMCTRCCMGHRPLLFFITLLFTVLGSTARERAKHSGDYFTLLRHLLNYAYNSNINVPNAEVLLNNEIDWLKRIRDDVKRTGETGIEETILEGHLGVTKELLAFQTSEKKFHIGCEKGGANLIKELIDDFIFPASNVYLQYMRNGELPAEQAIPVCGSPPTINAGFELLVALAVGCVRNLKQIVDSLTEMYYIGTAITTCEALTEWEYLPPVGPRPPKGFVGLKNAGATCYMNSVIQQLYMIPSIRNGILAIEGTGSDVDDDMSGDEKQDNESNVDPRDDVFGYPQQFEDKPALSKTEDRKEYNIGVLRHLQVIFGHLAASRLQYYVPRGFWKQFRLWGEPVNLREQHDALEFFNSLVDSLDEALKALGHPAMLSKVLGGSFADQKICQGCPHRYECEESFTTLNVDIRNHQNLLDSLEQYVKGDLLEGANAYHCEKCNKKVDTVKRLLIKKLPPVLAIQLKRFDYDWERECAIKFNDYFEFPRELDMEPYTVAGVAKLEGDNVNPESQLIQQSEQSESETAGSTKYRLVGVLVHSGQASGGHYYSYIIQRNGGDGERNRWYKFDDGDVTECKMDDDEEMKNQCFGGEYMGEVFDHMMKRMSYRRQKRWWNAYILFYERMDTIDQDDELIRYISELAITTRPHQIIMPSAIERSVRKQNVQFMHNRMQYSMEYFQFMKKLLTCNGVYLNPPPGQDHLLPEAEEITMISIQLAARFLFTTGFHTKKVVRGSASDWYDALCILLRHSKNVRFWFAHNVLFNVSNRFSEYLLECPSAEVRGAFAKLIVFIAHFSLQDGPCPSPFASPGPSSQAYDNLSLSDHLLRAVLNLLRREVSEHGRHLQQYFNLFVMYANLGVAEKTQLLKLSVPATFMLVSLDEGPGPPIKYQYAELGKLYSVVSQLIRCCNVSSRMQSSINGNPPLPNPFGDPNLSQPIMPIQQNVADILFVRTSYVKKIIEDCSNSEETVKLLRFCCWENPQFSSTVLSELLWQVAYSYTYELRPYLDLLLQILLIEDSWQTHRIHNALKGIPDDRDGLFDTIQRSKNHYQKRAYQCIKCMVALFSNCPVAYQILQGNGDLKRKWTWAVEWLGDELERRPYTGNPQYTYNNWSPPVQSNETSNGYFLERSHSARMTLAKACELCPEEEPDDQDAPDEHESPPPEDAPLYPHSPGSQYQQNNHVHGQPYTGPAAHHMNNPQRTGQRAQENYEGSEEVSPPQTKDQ
In short: as §1

UniProt O00487 = target: UniProt O00487
Chain of UniProt O00487 (O00487 whole entry): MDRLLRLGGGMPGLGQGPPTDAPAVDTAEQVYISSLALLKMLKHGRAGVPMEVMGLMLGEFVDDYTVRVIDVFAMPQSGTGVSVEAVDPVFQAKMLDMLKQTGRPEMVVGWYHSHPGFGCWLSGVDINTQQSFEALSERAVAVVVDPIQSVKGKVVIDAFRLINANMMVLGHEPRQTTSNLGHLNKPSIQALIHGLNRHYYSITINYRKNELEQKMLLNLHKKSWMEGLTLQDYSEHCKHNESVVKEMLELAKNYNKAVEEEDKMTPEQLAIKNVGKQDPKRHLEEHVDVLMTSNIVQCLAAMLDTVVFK
In short: as §1

Measured: log2 ratio of Biotin-Ahx-Ub-VS probe labelling

CS(=O)(=O)N1CCCN(C(=O)CCl)CC1
inactive: USP42 -0.107 | USP46 0.169 | USP47 -0.733 | USP48 -0.507 | USP5 -0.0151 | USP54 0.239 | USP7 -0.301 | USP8 -0.323 | USP9X -0.177 | UniProt O00487 0.0126

— the supplement of paper PMC11732987, “Enantioselective OTUD7B fragment discovery through chemoproteomics screening and high-throughput optimisation” (Communications Chemistry, 2025)
